# According to the supplement of paper PMC8728848:
# Shown is part of a subset that was picked to be rich in the strongest signals.
# Key:
# Test in all cases: glycan array binding signal (z-score within array); higher = stronger binding
# Conditions in all cases: glycan notation: IUPAC condensed, linker removed; mutation: H262T
# [1] = target: Fuc(a1-2)Gal(b1-3)GalNAc(a1-3)[Fuc(a1-2)]Gal(b1-4)Glc
# Procedure, shortened: (§1)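 Negative Z-scores can be read as non-binding. The Z-score is calculated within each array and then averaged across arrays of one protein sequence at different concentrations or buffers and across linkers. Arrays, 3228 in all, were curated from the Consortium for Functional Glycomics database and kept only where the protein sequence was available.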
# [2] = target: Fuc(a1-2)Gal(b1-3)GlcNAc(b1-3)[Gal(b1-4)GlcNAc(b1-6)]Gal(b1-4)Glc
# Procedure, shortened: as §1
# [3] = target: Fuc(a1-2)Gal(b1-4)GlcNAc
# Procedure, shortened: as §1
# [4] = target: Fuc(a1-2)Gal(b1-4)GlcNAc(b1-6)GalNAc
# Procedure, shortened: as §1
# [5] = target: Fuc(a1-2)Gal6S(b1-3)GlcNAc6S
# Procedure, shortened: as §1
# [6] = target: Fuc(a1-2)[Gal(a1-3)]Gal
# Procedure, shortened: as §1
# [7] = target: Fuc(a1-2)[Gal(a1-3)]Gal(b1-4)GlcNAc(b1-2)Man(a1-3)[Fuc(a1-2)[Gal(a1-3)]Gal(b1-4)GlcNAc(b1-2)Man(a1-6)]Man(b1-4)GlcNAc(b1-4)GlcNAc
# Procedure, shortened: as §1
# [8] = target: Fuc(a1-2)[Gal(a1-3)]Gal(b1-4)[Fuc(a1-3)]Glc
# Procedure, shortened: as §1
# [9] = target: Fuc(a1-2)[GalNAc(a1-3)]Gal(b1-3)GlcNAc(b1-6)GalNAc
# Procedure, shortened: as §1
# [10] = target: Fuc(a1-2)[GalNAc(a1-3)]Gal(b1-4)GlcNAc(b1-2)Man
# Procedure, shortened: as §1
# [11] = target: Fuc(a1-2)[GalNAc(a1-3)]Gal(b1-4)GlcNAc(b1-6)GalNAc
# Procedure, shortened: as §1
# [12] = target: Fuc(a1-2)[GalNAc(a1-4)]Gal(b1-4)GlcNAc
# Procedure, shortened: as §1
# [13] = target: Fuc(a1-2)[GalNAc(b1-3)]Gal
# Procedure, shortened: as §1
# [14] = target: Fuc(a1-4)GlcNAc
# Procedure, shortened: as §1
# [15] = target: Gal(a1-3)Gal
# Procedure, shortened: as §1
# [16] = target: Gal(a1-3)Gal(b1-3)GlcNAc(b1-6)GalNAc
# Procedure, shortened: as §1
# [17] = target: Gal(a1-3)Gal(b1-4)GlcNAc(b1-2)Man
# Procedure, shortened: as §1
# [18] = target: Gal(a1-3)Gal(b1-4)GlcNAc(b1-6)GalNAc
# Procedure, shortened: as §1
# [19] = target: Gal(a1-4)Gal(b1-4)GlcNAc(b1-2)Man(a1-3)[Gal(a1-4)Gal(b1-4)GlcNAc(b1-2)Man(a1-6)]Man(b1-4)GlcNAc(b1-4)GlcNAc
# Procedure, shortened: as §1
# [20] = target: Gal(b1-3)GlcNAc(b1-6)GalNAc
# Procedure, shortened: as §1
# [21] = target: Gal(b1-3)[Fuc(a1-4)]GlcNAc(b1-2)Man
# Procedure, shortened: as §1
# [22] = target: Gal(b1-4)Glc6S
# Procedure, shortened: as §1
# [23] = target: Gal(b1-4)GlcNAc(a1-6)Gal(b1-4)GlcNAc
# Procedure, shortened: as §1
# [24] = target: Gal(b1-4)GlcNAc(b1-2)[Gal(b1-4)GlcNAc(b1-4)]Man(a1-3)[GlcNAc(b1-4)][Gal(b1-4)GlcNAc(b1-2)[Gal(b1-4)GlcNAc(b1-6)]Man(a1-6)]Man(b1-4)GlcNAc(b1-4)GlcNAc
# Procedure, shortened: as §1
# [25] = target: Gal(b1-4)GlcNAc(b1-3)Gal(b1-4)GlcNAc(b1-3)Gal(b1-4)GlcNAc(b1-2)Man(a1-3)[Gal(b1-4)GlcNAc(b1-3)Gal(b1-4)GlcNAc(b1-3)Gal(b1-4)GlcNAc(b1-2)Man(a1-6)]Man(b1-4)GlcNAc(b1-4)GlcNAc
# Procedure, shortened: as §1
# [26] = target: Gal(b1-4)GlcNAc(b1-3)Gal(b1-4)GlcNAc(b1-3)GalNAc
# Procedure, shortened: as §1
# [27] = target: Gal(b1-4)GlcNAc(b1-6)Gal(b1-4)GlcNAc
# Procedure, shortened: as §1
# [28] = target: Gal(b1-4)GlcNAc(b1-6)GalNAc
# Procedure, shortened: as §1
# [29] = target: Gal(b1-4)GlcNAc(b1-6)[Gal(b1-4)GlcNAc(b1-3)]GalNAc
# Procedure, shortened: as §1
# [30] = target: Gal3S(b1-3)GlcNAc
# Procedure, shortened: as §1
# [31] = target: GalNAc(b1-3)GlcNAc
# Procedure, shortened: as §1
# [32] = target: GlcA3S(b1-3)Gal(b1-4)GlcNAc(b1-3)Gal(b1-4)Glc
# Procedure, shortened: as §1
# [33] = target: GlcNAc(a1-4)Gal(b1-4)GlcNAc
# Procedure, shortened: as §1
# [34] = target: GlcNAc(b1-2)[GlcNAc(b1-6)]Man(a1-6)[GlcNAc(b1-2)Man(a1-3)]Man(b1-4)GlcNAc(b1-4)[Fuc(a1-6)]GlcNAc
# Procedure, shortened: as §1
# [35] = target: GlcNAc(b1-3)Gal
# Procedure, shortened: as §1
# [36] = target: GlcNAc(b1-3)Gal(b1-3)GalNAc
# Procedure, shortened: as §1
# [37] = target: GlcNAc(b1-3)Gal(b1-4)GlcNAc(b1-3)Gal(b1-4)GlcNAc(b1-3)Gal(b1-4)GlcNAc(b1-2)[GlcNAc(b1-3)Gal(b1-4)GlcNAc(b1-3)Gal(b1-4)GlcNAc(b1-3)Gal(b1-4)GlcNAc(b1-6)]Man(a1-6)[GlcNAc(b1-3)Gal(b1-4)GlcNAc(b1-3)Gal(b1-4)GlcNAc(b1-3)Gal(b1-4)GlcNAc(b1-2)Man(a1-3)]Man(b1-4)GlcNAc(b1-4)[Fuc(a1-6)]GlcNAc
# Procedure, shortened: as §1
# [38] = target: GlcNAc(b1-4)GlcNAc(b1-4)GlcNAc(b1-4)GlcNAc(b1-4)GlcNAc(b1-4)GlcNAc
# Procedure, shortened: as §1
# [39] = target: GlcNAc(b1-6)GalNAc
# Procedure, shortened: as §1
# [40] = target: Kdn(a2-3)Gal(b1-3)GalNAc
# Procedure, shortened: as §1
# [41] = target: Kdn(a2-3)Gal(b1-4)GlcNAc
# Procedure, shortened: as §1
# [42] = target: Man(a1-3)[Man(a1-6)]Man(a1-6)[Man(a1-2)Man(a1-3)]Man(b1-4)GlcNAc(b1-4)GlcNAc
# Procedure, shortened: as §1
# [43] = target: Man(b1-4)GlcNAc
# Procedure, shortened: as §1
# [44] = target: Neu5Ac(a2-3)Gal(b1-3)GalNAc
# Procedure, shortened: as §1
# [45] = target: Neu5Ac(a2-3)Gal(b1-3)GalNAc6S
# Procedure, shortened: as §1
# [46] = target: Neu5Ac(a2-3)Gal(b1-3)GlcNAc
# Procedure, shortened: as §1
# [47] = target: Neu5Ac(a2-3)Gal(b1-4)GlcNAc(b1-2)Man(a1-3)[Neu5Ac(a2-3)Gal(b1-4)GlcNAc(b1-2)Man(a1-6)]Man(b1-4)GlcNAc(b1-4)GlcNAc
# Procedure, shortened: as §1
# [48] = target: Neu5Ac(a2-3)Gal(b1-4)GlcNAc(b1-6)GalNAc
# Procedure, shortened: as §1
# [49] = target: Neu5Ac(a2-3)Gal6S(b1-4)GlcNAc
# Procedure, shortened: as §1
# [50] = target: Neu5Ac(a2-3)Gal6S(b1-4)[Fuc(a1-3)]GlcNAc
# Procedure, shortened: as §1
# [51] = target: Neu5Ac(a2-3)GalNAc(b1-4)GlcNAc
# Procedure, shortened: as §1
# [52] = target: Neu5Ac(a2-6)Gal(b1-4)GlcNAc(b1-2)Man(a1-6)[Gal(b1-4)GlcNAc(b1-2)Man(a1-3)]Man(b1-4)GlcNAc(b1-4)GlcNAc
# Procedure, shortened: as §1
# [53] = target: Neu5Ac(a2-6)Gal(b1-4)GlcNAc(b1-3)Gal(b1-3)GlcNAc
# Procedure, shortened: as §1
# [54] = target: Neu5Ac(a2-6)Gal(b1-4)GlcNAc(b1-3)Gal(b1-4)GlcNAc(b1-3)[Neu5Ac(a2-6)Gal(b1-4)GlcNAc(b1-3)Gal(b1-4)GlcNAc(b1-6)]GalNAc
# Procedure, shortened: as §1
# [55] = target: Neu5Ac(a2-6)Gal(b1-4)GlcNAc(b1-3)Gal(b1-4)GlcNAc(b1-6)[Gal(b1-3)]GalNAc
# Procedure, shortened: as §1
# [56] = target: Neu5Ac(a2-6)GalNAc(b1-4)GlcNAc6S
# Procedure, shortened: as §1
# [57] = target: Neu5Ac(a2-6)GlcNAc(b1-4)GlcNAc(b1-4)GlcNAc
# Procedure, shortened: as §1
# [58] = target: Neu5Ac9Ac(a2-3)Gal(b1-3)GlcNAc
# Procedure, shortened: as §1
# [59] = target: Neu5Gc(a2-3)Gal(b1-4)GlcNAc
# Procedure, shortened: as §1
binder,measurement,setting,value
MGL6A (Homo sapiens) (protein) MTRTYENFQYLENKVKVQGFKNGPLPLQSLLQRLCSGPCHLLLSLGLGLLLLVIICVVGFQNSKFQRDLVTLRTDFSNFTSNTVAEIQALTSQGSSLEETIASLKAEVEGFKQERQAVHSEMLLRVQQLVQDLKKLTCQVATLNNNGEEASTEGTCCPVNWVEHQDSCYWFSHSGMSWAEAEKYCQLKNAHLVVINSREEQNFVQKYLGSAYTWMGLSDPEGAWKWVDGTDYATGFQNWKPGQPDDWQGHGLGGGEDCAHFTPDGRWNDDVCQRPYHWVCEAGLGQTSQESH,glycan array binding signal (z-score),[1],-0.173
same,glycan array binding signal (z-score),[2],-0.175
same,glycan array binding signal (z-score),[3],-0.174
same,glycan array binding signal (z-score),[4],7.25
same,glycan array binding signal (z-score),[5],-0.154
same,glycan array binding signal (z-score),[6],-0.171
same,glycan array binding signal (z-score),[7],-0.165
same,glycan array binding signal (z-score),[8],-0.177
same,glycan array binding signal (z-score),[9],5.97
same,glycan array binding signal (z-score),[10],-0.176
same,glycan array binding signal (z-score),[11],5.98
same,glycan array binding signal (z-score),[12],4.51
same,glycan array binding signal (z-score),[13],5.17
same,glycan array binding signal (z-score),[14],-0.173
same,glycan array binding signal (z-score),[15],-0.171
same,glycan array binding signal (z-score),[16],7.68
same,glycan array binding signal (z-score),[17],-0.18
same,glycan array binding signal (z-score),[18],7.07
same,glycan array binding signal (z-score),[19],-0.168
same,glycan array binding signal (z-score),[20],6.2
same,glycan array binding signal (z-score),[21],-0.169
same,glycan array binding signal (z-score),[22],-0.172
same,glycan array binding signal (z-score),[23],-0.172
same,glycan array binding signal (z-score),[24],-0.197
same,glycan array binding signal (z-score),[25],-0.169
same,glycan array binding signal (z-score),[26],-0.172
same,glycan array binding signal (z-score),[27],-0.172
same,glycan array binding signal (z-score),[28],3.65
same,glycan array binding signal (z-score),[29],-0.172
same,glycan array binding signal (z-score),[30],-0.208
same,glycan array binding signal (z-score),[31],0.976
same,glycan array binding signal (z-score),[32],-0.178
same,glycan array binding signal (z-score),[33],-0.173
same,glycan array binding signal (z-score),[34],-0.173
same,glycan array binding signal (z-score),[35],-0.178
same,glycan array binding signal (z-score),[36],-0.166
same,glycan array binding signal (z-score),[37],-0.162
same,glycan array binding signal (z-score),[38],-0.175
same,glycan array binding signal (z-score),[39],5.17
same,glycan array binding signal (z-score),[40],-0.176
same,glycan array binding signal (z-score),[41],-0.161
same,glycan array binding signal (z-score),[42],-0.153
same,glycan array binding signal (z-score),[43],-0.172
same,glycan array binding signal (z-score),[44],-0.16
same,glycan array binding signal (z-score),[45],-0.171
same,glycan array binding signal (z-score),[46],-0.176
same,glycan array binding signal (z-score),[47],-0.123
same,glycan array binding signal (z-score),[48],6.48
same,glycan array binding signal (z-score),[49],-0.173
same,glycan array binding signal (z-score),[50],-0.177
same,glycan array binding signal (z-score),[51],-0.169
same,glycan array binding signal (z-score),[52],-0.172
same,glycan array binding signal (z-score),[53],-0.175
same,glycan array binding signal (z-score),[54],-0.172
same,glycan array binding signal (z-score),[55],-0.166
same,glycan array binding signal (z-score),[56],-0.176
same,glycan array binding signal (z-score),[57],-0.175
same,glycan array binding signal (z-score),[58],-0.175
same,glycan array binding signal (z-score),[59],-0.175
